Holding throughout (assay): PBM; 200 nM protein, PBS
Conditions in all cases: dsDNA, one strand shown

The target of assay [1] is T1, VENTX (Homo sapiens, UniProt O95231 78-163, R121Q).
T1 sequence: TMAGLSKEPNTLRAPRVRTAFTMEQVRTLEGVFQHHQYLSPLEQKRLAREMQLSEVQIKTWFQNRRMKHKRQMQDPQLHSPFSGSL

Assay [2] addresses T2, VENTX (Homo sapiens, UniProt O95231 78-163).
T2 sequence: T1 sequence with Q44R

Assay [3] addresses ALX4 (Homo sapiens, UniProt Q9H161 200-286).
In assay [4] the target is T3, VENTX (Homo sapiens, UniProt O95231 78-163, Y115F).
T3 sequence: T1 sequence with Y38F, Q44R

The target of assay [5] is ALX4 (Homo sapiens, UniProt Q9H161 200-286, Q225E).
Chain of ALX4 (Homo sapiens, UniProt Q9H161 200-286, Q225E) (Q9H161 200-286 Q225E): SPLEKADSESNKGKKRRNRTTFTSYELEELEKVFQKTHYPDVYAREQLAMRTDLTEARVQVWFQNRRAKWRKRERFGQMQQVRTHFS
Assay [6] concerns the target HOXA2 (Homo sapiens, UniProt O43364 129-215, R185T).
In assay [7] the target is ALX3 (Homo sapiens, UniProt O95076 139-225, N203Q).
Chain of ALX3 (Homo sapiens, UniProt O95076 139-225, N203Q) (O95076 139-225 N203Q): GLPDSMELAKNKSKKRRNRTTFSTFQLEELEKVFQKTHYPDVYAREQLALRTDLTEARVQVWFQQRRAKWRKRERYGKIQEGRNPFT
For assay [8], the target named is HOXA2 (Homo sapiens, UniProt O43364 129-215, R185K).
Chain of HOXA2 (Homo sapiens, UniProt O43364 129-215, R185K) (O43364 129-215 R185K): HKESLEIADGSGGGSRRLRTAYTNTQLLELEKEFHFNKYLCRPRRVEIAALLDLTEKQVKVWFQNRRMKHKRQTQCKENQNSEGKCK
The target in assay [9] is ALX3 (Homo sapiens, UniProt O95076 139-225).
Chain of ALX3 (Homo sapiens, UniProt O95076 139-225) (O95076 139-225): as the sequence (O95076 139-225 N203Q) above, with Q65N counted along it
For assay [10], the target named is ALX3 (Homo sapiens, UniProt O95076 139-225, L168Q).
Chain of ALX3 (Homo sapiens, UniProt O95076 139-225, L168Q) (O95076 139-225 L168Q): as the sequence (O95076 139-225 N203Q) above, with L30Q, Q65N counted along it
Assay [11] has as its target ALX3 (Homo sapiens, UniProt O95076 139-225, L168V).
Assay [12] concerns the target HOXA2 (Homo sapiens, UniProt O43364 129-215, Y150S).
Assay [13] concerns the target ALX3 (Homo sapiens, UniProt O95076 139-225, N203S).
For assay [14], the target named is HOXA2 (Homo sapiens, UniProt O43364 129-215).
Chain of HOXA2 (Homo sapiens, UniProt O43364 129-215) (O43364 129-215): as the sequence (O43364 129-215 R185K) above, with K57R counted along it
In assay [15] the target is HOXC10 (Homo sapiens, UniProt Q9NYD6 254-340).
Chain of HOXC10 (Homo sapiens, UniProt Q9NYD6 254-340) (Q9NYD6 254-340): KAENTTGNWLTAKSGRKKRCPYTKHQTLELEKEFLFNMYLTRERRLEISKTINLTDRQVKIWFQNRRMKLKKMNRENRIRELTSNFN
Assay [16] deals with HOXC10 (Homo sapiens, UniProt Q9NYD6 254-340, K271E).
Chain of HOXC10 (Homo sapiens, UniProt Q9NYD6 254-340, K271E) (Q9NYD6 254-340 K271E): as the sequence (Q9NYD6 254-340) above, with K18E counted along it
Assay [17] addresses PRRX1 (Homo sapiens, UniProt P54821 80-166, F113S).
Assay [18] concerns the target PRRX1 (Homo sapiens, UniProt P54821 80-166).
Assay [19] has as its target T4, PAX4 (Homo sapiens, UniProt O43316 9-242, R200K).
T4 sequence: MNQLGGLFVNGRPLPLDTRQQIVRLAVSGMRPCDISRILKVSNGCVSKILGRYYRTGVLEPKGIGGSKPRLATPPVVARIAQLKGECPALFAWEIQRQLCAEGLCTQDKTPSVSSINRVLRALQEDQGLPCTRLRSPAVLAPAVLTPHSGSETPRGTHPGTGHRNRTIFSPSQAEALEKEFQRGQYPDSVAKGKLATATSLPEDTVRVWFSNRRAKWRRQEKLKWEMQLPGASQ

For assay [20], the target named is T5, PAX4 (Homo sapiens, UniProt O43316 9-242).
T5 sequence: T4 sequence with K192R

Assay [21] has as its target HOXB9 (Homo sapiens, UniProt P17482 171-250).
In assay [22] the target is T6, PAX4 (Homo sapiens, UniProt O43316 9-242, R200Q).
T6 sequence: T4 sequence with K192Q

Assay [23] concerns the target T7, PAX4 (Homo sapiens, UniProt O43316 9-242, F177V).
T7 sequence: T4 sequence with F169V, K192R

Assay [24] deals with T8, PAX4 (Homo sapiens, UniProt O43316 9-242, F177Y).
T8 sequence: T4 sequence with F169Y, K192R

Assay [25] addresses HOXB9 (Homo sapiens, UniProt P17482 171-250, R186Q).
The target of assay [26] is T9, PAX4 (Homo sapiens, UniProt O43316 9-242, R227W).
T9 sequence: T4 sequence with K192R, R219W

Assay [27] addresses ALX1 (Homo sapiens, UniProt Q15699 118-204, L144V).
Assay [28] concerns the target ALX1 (Homo sapiens, UniProt Q15699 118-204, L144R).
Assay [29] has as its target ALX1 (Homo sapiens, UniProt Q15699 118-204).

Where a chain is given by its changes, count along the chain named.

Chain of ALX3 (Homo sapiens, UniProt O95076 139-225, L168V) (O95076 139-225 L168V): as the sequence (O95076 139-225 N203Q) above, with L30V, Q65N counted along it
Chain of ALX3 (Homo sapiens, UniProt O95076 139-225, N203S) (O95076 139-225 N203S): as the sequence (O95076 139-225 N203Q) above, with Q65S counted along it
Chain of ALX4 (Homo sapiens, UniProt Q9H161 200-286) (Q9H161 200-286): as the sequence (Q9H161 200-286 Q225E) above, with E26Q counted along it
Chain of HOXB9 (Homo sapiens, UniProt P17482 171-250) (P17482 171-250): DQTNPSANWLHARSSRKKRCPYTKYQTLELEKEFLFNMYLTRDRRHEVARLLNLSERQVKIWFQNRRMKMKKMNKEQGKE
Chain of ALX1 (Homo sapiens, UniProt Q15699 118-204, L144V) (Q15699 118-204 L144V): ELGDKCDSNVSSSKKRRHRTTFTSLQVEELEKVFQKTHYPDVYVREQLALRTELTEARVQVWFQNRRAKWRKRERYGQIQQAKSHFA
Chain of ALX1 (Homo sapiens, UniProt Q15699 118-204) (Q15699 118-204): as the sequence (Q15699 118-204 L144V) above, with V27L counted along it
Chain of ALX1 (Homo sapiens, UniProt Q15699 118-204, L144R) (Q15699 118-204 L144R): as the sequence (Q15699 118-204 L144V) above, with V27R counted along it
Chain of HOXA2 (Homo sapiens, UniProt O43364 129-215, R185T) (O43364 129-215 R185T): as the sequence (O43364 129-215 R185K) above, with K57T counted along it
Chain of HOXB9 (Homo sapiens, UniProt P17482 171-250, R186Q) (P17482 171-250 R186Q): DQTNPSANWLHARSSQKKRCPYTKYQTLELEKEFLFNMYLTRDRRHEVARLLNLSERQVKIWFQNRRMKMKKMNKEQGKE
Chain of PRRX1 (Homo sapiens, UniProt P54821 80-166, F113S) (P54821 80-166 F113S): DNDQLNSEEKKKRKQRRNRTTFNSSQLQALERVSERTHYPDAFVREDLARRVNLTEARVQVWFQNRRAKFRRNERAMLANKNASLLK
Chain of PRRX1 (Homo sapiens, UniProt P54821 80-166) (P54821 80-166): as the sequence (P54821 80-166 F113S) above, with S34F counted along it
Chain of HOXA2 (Homo sapiens, UniProt O43364 129-215, Y150S) (O43364 129-215 Y150S): as the sequence (O43364 129-215 R185K) above, with Y22S, K57R counted along it

Regarding CCCAGAGG, the binding signal was 7.95 upbm affinity estimate (log intensity, higher = more binding, comparable within an allelic series) in the assay with VENTX [1]; 7.77 upbm affinity estimate (log intensity, higher = more binding, comparable within an allelic series) with VENTX [2]; 8.01 upbm affinity estimate (log intensity, higher = more binding, comparable within an allelic series) with ALX4 [3]; 7.81 upbm affinity estimate (log intensity, higher = more binding, comparable within an allelic series) with VENTX [4]; 8 upbm affinity estimate (log intensity, higher = more binding, comparable within an allelic series) in the assay with ALX4 [5]; 7.09 upbm affinity estimate (log intensity, higher = more binding, comparable within an allelic series) with HOXA2 [6]. Besides, the binding signal is 7.67 upbm affinity estimate (log intensity, higher = more binding, comparable within an allelic series) with ALX3 [7]; 10.2 upbm affinity estimate (log intensity, higher = more binding, comparable within an allelic series) in the assay with HOXA2 [8]; 7.71 upbm affinity estimate (log intensity, higher = more binding, comparable within an allelic series) in the assay with ALX3 [9]; 7.65 upbm affinity estimate (log intensity, higher = more binding, comparable within an allelic series) in the assay with ALX3 [10]; 7.63 upbm affinity estimate (log intensity, higher = more binding, comparable within an allelic series) with ALX3 [11]; 10.3 upbm affinity estimate (log intensity, higher = more binding, comparable within an allelic series) in the assay with HOXA2 [12]. For the same sequence, the binding signal with ALX3 [13] is 7.62 upbm affinity estimate (log intensity, higher = more binding, comparable within an allelic series); with HOXA2 [14], 7.15 upbm affinity estimate (log intensity, higher = more binding, comparable within an allelic series).
With CCCCTCAG, the binding signal in the assay with VENTX [1] is 8.25 upbm affinity estimate (log intensity, higher = more binding, comparable within an allelic series); in the assay with VENTX [2], 8.19 upbm affinity estimate (log intensity, higher = more binding, comparable within an allelic series); in the assay with HOXC10 [15], 10.1 upbm affinity estimate (log intensity, higher = more binding, comparable within an allelic series); in the assay with VENTX [4], 8.01 upbm affinity estimate (log intensity, higher = more binding, comparable within an allelic series); in the assay with HOXC10 [16], 10.1 upbm affinity estimate (log intensity, higher = more binding, comparable within an allelic series).
As for CCGAGTCC, the binding signal with VENTX [1] was 8.15 upbm affinity estimate (log intensity, higher = more binding, comparable within an allelic series); with VENTX [2], 8.13 upbm affinity estimate (log intensity, higher = more binding, comparable within an allelic series); with PRRX1 [17], 9.18 upbm affinity estimate (log intensity, higher = more binding, comparable within an allelic series); with VENTX [4] it was 8.08 upbm affinity estimate (log intensity, higher = more binding, comparable within an allelic series); with PRRX1 [18] it was 9.67 upbm affinity estimate (log intensity, higher = more binding, comparable within an allelic series).
Regarding CCGAATTA, the binding signal with VENTX [1] is 10.1 upbm affinity estimate (log intensity, higher = more binding, comparable within an allelic series); with VENTX [2], 10.6 upbm affinity estimate (log intensity, higher = more binding, comparable within an allelic series); with PAX4 [19], 11.8 upbm affinity estimate (log intensity, higher = more binding, comparable within an allelic series); with VENTX [4], 9.98 upbm affinity estimate (log intensity, higher = more binding, comparable within an allelic series); with PAX4 [20] it was 12.4 upbm affinity estimate (log intensity, higher = more binding, comparable within an allelic series); with HOXB9 [21] it was 10.1 upbm affinity estimate (log intensity, higher = more binding, comparable within an allelic series). The binding signal with PAX4 [22] is 11.8 upbm affinity estimate (log intensity, higher = more binding, comparable within an allelic series); with PAX4 [23] it was 10.4 upbm affinity estimate (log intensity, higher = more binding, comparable within an allelic series); with PAX4 [24], 11.1 upbm affinity estimate (log intensity, higher = more binding, comparable within an allelic series); in the assay with HOXB9 [25], 10 upbm affinity estimate (log intensity, higher = more binding, comparable within an allelic series); in the assay with PAX4 [26], 10.9 upbm affinity estimate (log intensity, higher = more binding, comparable within an allelic series).
Consider ACCCGTGC, for which the binding signal with VENTX [1] is 8.15 upbm affinity estimate (log intensity, higher = more binding, comparable within an allelic series); in the assay with VENTX [2], 8.32 upbm affinity estimate (log intensity, higher = more binding, comparable within an allelic series); with VENTX [4], 8.18 upbm affinity estimate (log intensity, higher = more binding, comparable within an allelic series).
Regarding AGCGATTA, the binding signal with VENTX [1] was 11.2 upbm affinity estimate (log intensity, higher = more binding, comparable within an allelic series); in the assay with VENTX [2], 12.3 upbm affinity estimate (log intensity, higher = more binding, comparable within an allelic series); in the assay with VENTX [4], 11.3 upbm affinity estimate (log intensity, higher = more binding, comparable within an allelic series).
In the case of CTGGCGCA, the binding signal with VENTX [1] was 8.11 upbm affinity estimate (log intensity, higher = more binding, comparable within an allelic series); with VENTX [2] it was 8.09 upbm affinity estimate (log intensity, higher = more binding, comparable within an allelic series); with HOXC10 [15], 9.99 upbm affinity estimate (log intensity, higher = more binding, comparable within an allelic series); with VENTX [4], 8.2 upbm affinity estimate (log intensity, higher = more binding, comparable within an allelic series); in the assay with ALX1 [27], 6.29 upbm affinity estimate (log intensity, higher = more binding, comparable within an allelic series); in the assay with ALX3 [7] it was 7.76 upbm affinity estimate (log intensity, higher = more binding, comparable within an allelic series). Moreover, the binding signal in the assay with ALX1 [28] is 6.21 upbm affinity estimate (log intensity, higher = more binding, comparable within an allelic series); in the assay with HOXC10 [16] it was 10 upbm affinity estimate (log intensity, higher = more binding, comparable within an allelic series); with ALX3 [9], 7.58 upbm affinity estimate (log intensity, higher = more binding, comparable within an allelic series); with ALX3 [10], 7.71 upbm affinity estimate (log intensity, higher = more binding, comparable within an allelic series); in the assay with ALX3 [11], 7.74 upbm affinity estimate (log intensity, higher = more binding, comparable within an allelic series); in the assay with ALX1 [29] it was 6.24 upbm affinity estimate (log intensity, higher = more binding, comparable within an allelic series). Moreover, the binding signal with ALX3 [13] was 7.82 upbm affinity estimate (log intensity, higher = more binding, comparable within an allelic series).
As to AATCCATT, the binding signal with VENTX [1] is 10.1 upbm affinity estimate (log intensity, higher = more binding, comparable within an allelic series); with VENTX [2] it was 10.5 upbm affinity estimate (log intensity, higher = more binding, comparable within an allelic series); with VENTX [4] it was 9.94 upbm affinity estimate (log intensity, higher = more binding, comparable within an allelic series).
For CTACCCGC, the binding signal with VENTX [1] is 8.06 upbm affinity estimate (log intensity, higher = more binding, comparable within an allelic series); in the assay with VENTX [2] it was 8.07 upbm affinity estimate (log intensity, higher = more binding, comparable within an allelic series); with VENTX [4], 8.08 upbm affinity estimate (log intensity, higher = more binding, comparable within an allelic series).
For GCTCCGCC, the binding signal with VENTX [1] is 8.31 upbm affinity estimate (log intensity, higher = more binding, comparable within an allelic series); in the assay with VENTX [2], 8.4 upbm affinity estimate (log intensity, higher = more binding, comparable within an allelic series); with VENTX [4], 8.22 upbm affinity estimate (log intensity, higher = more binding, comparable within an allelic series).
For CCGAGCCC, the binding signal is 8.05 upbm affinity estimate (log intensity, higher = more binding, comparable within an allelic series) in the assay with VENTX [1]; 8.08 upbm affinity estimate (log intensity, higher = more binding, comparable within an allelic series) with VENTX [2]; 8.04 upbm affinity estimate (log intensity, higher = more binding, comparable within an allelic series) in the assay with VENTX [4].
TTACATAA: the binding signal with VENTX [1] is 9.95 upbm affinity estimate (log intensity, higher = more binding, comparable within an allelic series); in the assay with VENTX [2], 10.4 upbm affinity estimate (log intensity, higher = more binding, comparable within an allelic series); with VENTX [4], 9.97 upbm affinity estimate (log intensity, higher = more binding, comparable within an allelic series).
Regarding CGATTAGC, the binding signal in the assay with VENTX [1] was 11.7 upbm affinity estimate (log intensity, higher = more binding, comparable within an allelic series); in the assay with VENTX [2] it was 12.8 upbm affinity estimate (log intensity, higher = more binding, comparable within an allelic series); with VENTX [4] it was 11.6 upbm affinity estimate (log intensity, higher = more binding, comparable within an allelic series).
As for AAATTCGT, the binding signal is 9.56 upbm affinity estimate (log intensity, higher = more binding, comparable within an allelic series) in the assay with VENTX [1]; 9.96 upbm affinity estimate (log intensity, higher = more binding, comparable within an allelic series) with VENTX [2]; 9.72 upbm affinity estimate (log intensity, higher = more binding, comparable within an allelic series) in the assay with VENTX [4].
On to CGATTAAG, for which the binding signal in the assay with VENTX [1] is 11.4 upbm affinity estimate (log intensity, higher = more binding, comparable within an allelic series); with VENTX [2] it was 12.4 upbm affinity estimate (log intensity, higher = more binding, comparable within an allelic series); with VENTX [4], 11.3 upbm affinity estimate (log intensity, higher = more binding, comparable within an allelic series).
For CTCGGACC, the binding signal with VENTX [1] is 8.07 upbm affinity estimate (log intensity, higher = more binding, comparable within an allelic series); with VENTX [2], 8.13 upbm affinity estimate (log intensity, higher = more binding, comparable within an allelic series); with VENTX [4], 8.15 upbm affinity estimate (log intensity, higher = more binding, comparable within an allelic series).
In the case of AGCCCGAA, the binding signal is 8.34 upbm affinity estimate (log intensity, higher = more binding, comparable within an allelic series) with VENTX [1]; 8.32 upbm affinity estimate (log intensity, higher = more binding, comparable within an allelic series) with VENTX [2]; 8.13 upbm affinity estimate (log intensity, higher = more binding, comparable within an allelic series) in the assay with VENTX [4].
Turning to CGGGCGCC, the binding signal with VENTX [1] was 8.04 upbm affinity estimate (log intensity, higher = more binding, comparable within an allelic series); with VENTX [2], 8.22 upbm affinity estimate (log intensity, higher = more binding, comparable within an allelic series); with VENTX [4], 8.23 upbm affinity estimate (log intensity, higher = more binding, comparable within an allelic series).
As to CCCATTAC, the binding signal with VENTX [1] was 11.4 upbm affinity estimate (log intensity, higher = more binding, comparable within an allelic series); with VENTX [2], 12.4 upbm affinity estimate (log intensity, higher = more binding, comparable within an allelic series); in the assay with VENTX [4] it was 11.2 upbm affinity estimate (log intensity, higher = more binding, comparable within an allelic series).
